The results in this text go back to PubChem BioAssay (NCATS).

Structures are written as SMILES. Values joined by “and” are separate entries in the source; they are usually repeats but may differ in a detail not shown here. Equal entries are not always repeated. Records with an inconclusive call do not appear. Active and inactive are the calls of the source. Unless noted, the call rests on the fitted dose curve; in most records, active means well fitted cell-killing curve with a large enough effect; inconclusive means small, poorly fitted or top-dose-only effect; inactive means flat fitted curve, though single readings scatter.

The nature of assay [1]: qHTS Assay for Lipid Storage Modulators (AID 1519; calls by dose curve; on activity change, negative = inhibition: on the % scale 0 is the no-effect control and ±100 the full control effect). Conditions: Drosophila S3 cells, BODIPY lipid droplet/cell ratio, laser cytometry, cells loaded with oleic acid. An outline of the steps:
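Cells seeded at 5,000 per well were treated with compounds over a concentration series and loaded with oleic acid (400 uM, as added). Lipid droplet fluorescence (488 nm excitation, 500-530 nm channel) was read by laser-scanning cytometry and normalized to 20 uM Triacsin C.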
Background: In qHTS, concentration-response curves come from the screen itself.

A short description of assay [2]: Cell Viability - LYMP2-010 (AID 981).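 Further: cells exposed to compound for 24 hours at 37 °C; on the % scale 0 is the no-effect control and ±100 the full control effect; nearly all actives have a fitted effect of over 55% in size.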 An outline of the steps:
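Acute toxicity is scored as a concentration-dependent loss of cellular ATP in human lymphoblastoid cells after 24 hr compound exposure in complete medium. Tetraoctylammonium bromide is the positive control.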

Assay [3] is described as follows: Cell Viability - LYMP2-012 (AID 982).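 Further: cellular ATP by luciferase luminescence where a drop means cytotoxicity; cells exposed to compound for one day before reading; 0% = DMSO only and full loss = 92 µM tetraoctylammonium bromide; nearly all actives have a fitted effect of over 55% in size.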
Assay [4] in a line: Cell Viability - LYMP2-014 (AID 983).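 Further: cells exposed to compound for 24 h at 37 °C; plate controls were DMSO only for no effect and 92 µM tetraoctylammonium bromide for full effect; nearly all actives have a fitted effect of over 50% in size.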 An outline of the steps:
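Decrease in intracellular ATP after 24 hr treatment at 37 C, measured by luciferase luminescence, indicated cytotoxicity. Concentration-response data were fitted with the standard Hill equation to give AC50.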

Assay [5] in a line: Cell Viability - LYMP2-016 (AID 984).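 Further: cells exposed to compound for 24 hours at 37 °C; on the % scale 0 is the no-effect control and ±100 the full control effect; nearly all actives have a fitted effect of over 55% in size.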 The procedure, abridged: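 Human lymphoblastoid cells (LYMP2-016), 2500/well in complete medium, preincubated 5 hr at 37 C, then compound-treated 24 hr at 37 C. Intracellular ATP read by CellTiter-Glo luminescence after 30 min at room temperature; AC50 from Hill-equation concentration-response fits.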
Assay [6] is described as follows: Cell Viability - LYMP2-018 (AID 985).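 Further: compound exposure lasted 24 hr at 37 °C; plate controls were DMSO only for no effect and tetraoctylammonium bromide at 92 µM for full effect; nearly all actives have a fitted effect of over 50% in size.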 An outline of the steps:
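Acute cytotoxicity is scored as a concentration-dependent drop in intracellular ATP after 24 hr exposure of the lymphoblastoid line in complete culture medium, measured by luciferase luminescence. Potency is expressed as AC50 from Hill modelling.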

Assay [7] is described as follows: Cell Viability - LYMP2-020 (AID 986).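 Further: cells exposed to compound for 24 h at 37 °C; plate controls were DMSO only for no effect and tetraoctylammonium bromide at 92 µM for full effect; nearly all actives have a fitted effect of over 55% in size.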 The procedure, abridged:
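Acute cytotoxicity in a human lymphoblastoid line is scored as a concentration-dependent fall in cellular ATP after 24 hr at 37 C in complete medium. The positive control is tetraoctylammonium bromide, and potency is given as Hill-fit AC50.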

A short description of assay [8]: Cell Viability - LYMP2-022 (AID 987). The procedure, abridged: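 Acute toxicity in a human lymphoblastoid line is scored as decreased intracellular ATP after 24 hr compound treatment at 37 C. ATP is measured by CellTiter-Glo luminescence; curves are fitted with the Hill equation to give AC50.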
Assay [9] can be described thus: Cell Viability - LYMP2-024 (AID 988).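 Further: plate controls were DMSO only for no effect and 92 µM tetraoctylammonium bromide for full effect; nearly all actives have a fitted effect of over 60% in size.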 The procedure, abridged: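 Acute toxicity is measured as concentration-dependent loss of intracellular ATP in a human lymphoblastoid line treated 24 hours at 37 C. Luciferase luminescence quantifies ATP; AC50 values come from standard Hill-equation modelling.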
The nature of assay [10]: Cell Viability - LYMP2-026 (AID 989).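 Further: cells exposed to compound for 24 h at 37 °C; on the % scale 0 is the no-effect control and ±100 the full control effect; nearly all actives have a fitted effect of over 50% in size.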 An outline of the steps:
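Concentration-dependent loss of intracellular ATP in human lymphoblastoid cells after 24 hr at 37 C, quantified by luciferase luminescence. AC50 derived from standard Hill equation.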

A short description of assay [11]: Cell Viability - LYMP1-002 - Assay at 24 hr (AID 993). Further: on the % scale 0 is the no-effect control and ±100 the full control effect. An outline of the steps: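 qHTS, LYMP1-002 lymphoblastoid, 24 h cpd, 37 C, CellTiter-Glo ATP luminescence; AC50 via Hill eq.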
Assay [12] in a line: Cell Viability - LYMP1-002 - Assay at 40 hr (AID 994).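 Further: 0% = DMSO only and full inhibition = 92 µM tetraoctylammonium bromide; nearly all actives have a fitted effect of over 60% in size.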 The procedure, abridged: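 Viability in the human lymphoblastoid line was measured as intracellular ATP via CellTiter-Glo after 40 hr compound exposure. Tetraoctylammonium bromide served as positive control.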
The mark [13] stands for this setting: measured here: cell count channel max response.
The mark [14] stands for this setting: measured here: lipid channel max response.

Take `Cc1cccc(Nc2ccccc2C(=O)O)c1C`: the values for the activity change, negative = inhibition in [1] (at 25.7 µM (top of the series)) and in assay [1] (at 57.5 µM (top of the series)) were -1.13% (inactive) and 13.8% (inactive), respectively. Besides, the max response was -7.11% and 0.438% in [1] (setting [13]); -8.71% and 19.7% in assay [1] (setting [14]).
As to `Cc1cc(C)nc(NS(=O)(=O)c2ccc(N)cc2)n1`, the outcome in assay [2], in assay [3], in [4], in assay [5], in assay [6] and in [7] was inactive. The molecule was classed as inactive in [8], in assay [9], in [10], in assay [11] and in assay [12]. Besides, the activity change, negative = inhibition is 1% (inactive) in [1] (at 25.7 µM (top of the series)) and 8.29% (inactive) in [1] (at 57.5 µM (top of the series)). In addition, the max response in assay [1] (setting [13]) is -2.08% and -9.55%; in assay [1] (setting [14]), -2.98% and 1.72%.
As for `NCc1ccc(S(N)(=O)=O)cc1`, the figures for the activity change, negative = inhibition in assay [1] (at 25.7 µM (top of the series)) and in assay [1] (at 57.5 µM (top of the series)) were -2.86% (inactive) and 9.84% (inactive), respectively. In addition, the max response in assay [1] (setting [13]) was -7.52% and 18.9%; in assay [1] (setting [14]) it was -8.55% and 31.3%.
In the case of `Cc1cc(=O)[nH]c(=S)[nH]1`, the outcome in [2], in [3], in assay [4], in [5], in [6] and in assay [7] was inactive. In addition, the result in assay [8], in assay [9], in [10], in assay [11] and in [12] was inactive.
As to `NS(=O)(=O)c1cc2c(cc1C(F)(F)F)NCNS2(=O)=O`, the activity change, negative = inhibition in assay [1] (at 25.7 µM (top of the series)) is -1.44% (inactive); in assay [1] (at 57.5 µM (top of the series)), 2.96% (inactive). Further, the max response in [1] (setting [13]) was -0.735% and 18.6%; in assay [1] (setting [14]) it was -2.63% and 23.7%.
With `FC(F)(F)C(Cl)Br` (stereo not given), the molecule was called inactive in assay [2], in [3], in [4], in assay [5], in assay [6] and in assay [7]. Further, the molecule was called inactive in assay [8], in assay [9], in assay [10], in [11] and in [12].
With `O=C(Cn1ccnc1[N+](=O)[O-])NCCO`, the activity change, negative = inhibition in [1] (at 25.7 µM (top of the series)) was -0.0007% (inactive); in assay [1] (at 57.5 µM (top of the series)), 2.99% (inactive). Besides, the max response in [1] (setting [13]) was -9.52% and 14.9%; in assay [1] (setting [14]), -8.62% and 19.4%.
Regarding `O=C(O)CCCCC1CCSS1` (stereo not given), the molecule was classed as inactive in assay [2], in [3], in assay [4], in assay [5], in assay [6] and in assay [7]. Further, the result in [8], in assay [9], in assay [10], in [11] and in assay [12] was inactive. Further, the activity change, negative = inhibition in [1] (at 57.5 µM (top of the series)) is 3.99% (inactive). Moreover, the max response was 11.5% in [1] (setting [13]) and 16.4% in [1] (setting [14]).
For `CC(=O)Nc1cccc(O)c1`, the molecule was classed as inactive in assay [2], in assay [3], in [4], in [5], in assay [6] and in assay [7]. Further, the result in assay [8], in [9], in assay [10], in assay [11] and in [12] was inactive. For the same molecule, the activity change, negative = inhibition in [1] (at 57.5 µM (top of the series)) was 14.9% (inactive). Also, the max response in [1] (setting [13]) was found to be 10%; in [1] (setting [14]) it was 23.8%.
In the case of `O=C1c2cccc(O)c2C(=O)c2c(O)cccc21`, the call in assay [7], in assay [8], in assay [9], in [10], in assay [11] and in [12] was inactive. In addition, the activity change, negative = inhibition in assay [1] (at 57.5 µM (top of the series)) is -5.01% (inactive). Further, the max response in assay [1] (setting [13]) is 2.23%; in assay [1] (setting [14]) it was -1.3%.
`CCCCCCCC(=O)OCC(COC(=O)CCCCCCC)OC(=O)CCCCCCC`: the outcome in assay [2], in assay [3], in assay [4], in [5], in assay [6] and in [7] was inactive. The call in assay [8], in [9], in assay [10], in assay [11] and in assay [12] was inactive.
With `Cc1c(N(C)C)c(=O)n(-c2ccccc2)n1C`, the molecule was called inactive in assay [2], in [3], in assay [4], in [5], in assay [6] and in assay [7]. Besides, the molecule was called inactive in [8], in assay [9], in assay [10], in assay [11] and in assay [12]. The activity change, negative = inhibition in [1] (at 25.7 µM (top of the series)) was -4.33% (inactive). For the same molecule, the values for the max response in [1] (setting [13]) and in assay [1] (setting [14]) were -0.692% and -4.11%, respectively.
